# Reference: publication PMC12864922, “TDP-43 directly inhibits mRNA accumulation in neurites through modulation of mRNA stability”
# Over roughly 9,900 sequences, “r (bound/input frequency ratio)” has its median near 0.7; the highest 2% begin near 6.5. This is one part of a sample in which the highest values are shown more often than they occur.
# B1: ENSMUSG00000031028.287|Tub (ssRNA)
# RNA: GGGAGUUCUACAGUCCGACGAUCGCUUCGAUAUCCGCAUGCUAGGCUGGAUUGAUGUAAAUGGAAGUAGUACUUUAAGAAAGCUCUAGAUUUCCCAGGUUGGACACUCGACGAAAGGCACACCUGCUGCAGCAGGUUCUGACACACCUGAGCCAUACAUUGCCAUCAGAGAACCCUCAGCGAGGUAGCCUUUGUUUACAGUCUAGUUUCUAGAGGGCAGUAGGACUUCCAUGCUGGGGCUGGCCUAUCUCCUGAUGAAAGAUUACAGUGCCAUCUCCUUCCCAUAGUUCUGUGUCUGCCCUCCCUCUUGCGGUCGCACUAGUGUGGAAUUCUCGGGUGUCAAGG
# B2: ENSMUSG00000029636.242|Wasf3 (ssRNA)
# RNA: GGGAGUUCUACAGUCCGACGAUCGCUUCGAUAUCCGCAUGCUACAUUGUGUCAGUUGACAGGGAAUGCCUGUGGGAUAAUUAAAAAUGGUUUUUGCUCAUGAGUUUGGGAUGUCACCCAGCCGCCCACAUCGCCUGCUAUGUGUGUGGACGCCUGUCCGCUUGGCCAGCUAUCCUGUAACACCUGCCAGUAGUAGGUUUUCCUCAUGUCACUAUGACAGUGAAAGCCCAUGUGCAAGCCCCUCCCUACGCCCUGCUUUGGCGUGUGUCUGAGUGCUCUGUGCUGCGCCAUGGCCAUCCUGGAGCUCUUGCGGUCGCACUAGUGUGGAAUUCUCGGGUGUCAAGG
# B3: ENSMUSG00000028439.73|Fam219a|190:194 (ssRNA)
# RNA: GGGAGUUCUACAGUCCGACGAUCGCUUCGAUAUCCGCAUGCUAGUAAGCGUUGGGUGAAGGGAUCACAGGGCCGGAAGGUUGGCCCCAGCCAGUGAAGCCAUGAAUCCCCCCCAAGCCCGGCUUGGAAAGGAAGGAAAGGGGUUUUGAGAAGAAAAGGAUCCAAGCAAUGGGGGCAGUUCUCACACCUCAGAGCCCCUCUCCCCAAACCCUGUGCCAGCCCAUAUACCUAUUACACAUUUCCCCUCAUCUCCAGAUGGGAAGCCUGGCAGCGCUGUCCAAAGGGAUACUGUCUCUCCAUUAGACUCUUGCGGUCGCACUAGUGUGGAAUUCUCGGGUGUCAAGG
# B4: ENSMUSG00000028439.184|Fam219a|6:22;24:41;51:58 (ssRNA)
# RNA: GGGAGUUCUACAGUCCGACGAUCGCUUCGAUAUCCGCAUGCUAUGUGCCACACACAUACACACACCCACACACACACACACACAUGUACCCGACACACACAUGAGCCUAUCUGUCCAGGGAACCAGAUUGGUGUCCGAGAUGAGGAAAUGGCUGUGGCCUGGGAAAUCAGUGAGAGGCCGCUUGGGAAUGAGAAUGCAGUGGACUGAAAGCACAGCCUGGCCAUCUGGAACCUGGGUUCUGGUCCCAGCCUCGGCAUUCUCCCUGAGCUCCUAAGCAAUUCCCAGGCUUCUCUAGGGCUUCAGCUCUUGCGGUCGCACUAGUGUGGAAUUCUCGGGUGUCAAGG
# B5: ENSMUSG00000028439.189|Fam219a (ssRNA)
# RNA: GGGAGUUCUACAGUCCGACGAUCGCUUCGAUAUCCGCAUGCUAUGUGUGUGUGUUGUACCCGAGUGUGUGUUGAGCCUAUCUGUCCAGGGAACCAGAUUGGUGUCCGAGAUGAGGAAAUGGCUGUGGCCUGGGAAAUCAGUGAGAGGCCGCUUGGGAAUGAGAAUGCAGUGGACUGAAAGCACAGCCUGGCCAUCUGGAACCUGGGUUCUGGUCCCAGCCUCGGCAUUCUCCCUGAGCUCCUAAGCAAUUCCCAGGCUUCUCUAGGGCUUCAGUUCUCACAACUGGAAAAUAAAGAGUAGCUGCUCUUGCGGUCGCACUAGUGUGGAAUUCUCGGGUGUCAAGG
# B6: ENSMUSG00000028439.188|Fam219a (ssRNA)
# RNA: GGGAGUUCUACAGUCCGACGAUCGCUUCGAUAUCCGCAUGCUAUGUGUGUGUGUGUGUGUUGUACCCGAGUGUGUGUUGAGCCUAUCUGUCCAGGGAACCAGAUUGGUGUCCGAGAUGAGGAAAUGGCUGUGGCCUGGGAAAUCAGUGAGAGGCCGCUUGGGAAUGAGAAUGCAGUGGACUGAAAGCACAGCCUGGCCAUCUGGAACCUGGGUUCUGGUCCCAGCCUCGGCAUUCUCCCUGAGCUCCUAAGCAAUUCCCAGGCUUCUCUAGGGCUUCAGUUCUCACAACUGGAAAAUAAAGAGCUCUUGCGGUCGCACUAGUGUGGAAUUCUCGGGUGUCAAGG
# B7: ENSMUSG00000061578.500|Ksr2|29:34;201:207 (ssRNA)
# RNA: GGGAGUUCUACAGUCCGACGAUCGCUUCGAUAUCCGCAUGCUACUCUGCCUCCCAAGUGCUGGGAUUAAAGCACACAACCACCAUUGCAAUCUUGAACUCUUGACCAAUAGAAAUCCUAGACUAGUGUUGCUAGGCAACUGACUGUAUUCAGGACACCCAGGGUGGGAGGUGGAUGGAGCUCUUGCCUAACACACACCAAGCCCCAAGUUCCAUCCCCAGUCCCACACAAACCAGAUAUGAUGCACACACCCUAUGUCCCCCACACACGAGAGAGCUGGAGGCAGGAGGAUCAGAAGUUCAGGCUCUUGCGGUCGCACUAGUGUGGAAUUCUCGGGUGUCAAGG
# B8: ENSMUSG00000028439.184|Fam219a (ssRNA)
# RNA: GGGAGUUCUACAGUCCGACGAUCGCUUCGAUAUCCGCAUGCUAUGUGCGUGUGUGUAUGUGUGUGCGUGUGUGUGUGUGUGUGUUGUACCCGAGUGUGUGUUGAGCCUAUCUGUCCAGGGAACCAGAUUGGUGUCCGAGAUGAGGAAAUGGCUGUGGCCUGGGAAAUCAGUGAGAGGCCGCUUGGGAAUGAGAAUGCAGUGGACUGAAAGCACAGCCUGGCCAUCUGGAACCUGGGUUCUGGUCCCAGCCUCGGCAUUCUCCCUGAGCUCCUAAGCAAUUCCCAGGCUUCUCUAGGGCUUCAGCUCUUGCGGUCGCACUAGUGUGGAAUUCUCGGGUGUCAAGG
# B9: ENSMUSG00000028439.186|Fam219a (ssRNA)
# RNA: GGGAGUUCUACAGUCCGACGAUCGCUUCGAUAUCCGCAUGCUAUAUGUGUGUGCGUGUGUGUGUGUGUGUGUUGUACCCGAGUGUGUGUUGAGCCUAUCUGUCCAGGGAACCAGAUUGGUGUCCGAGAUGAGGAAAUGGCUGUGGCCUGGGAAAUCAGUGAGAGGCCGCUUGGGAAUGAGAAUGCAGUGGACUGAAAGCACAGCCUGGCCAUCUGGAACCUGGGUUCUGGUCCCAGCCUCGGCAUUCUCCCUGAGCUCCUAAGCAAUUCCCAGGCUUCUCUAGGGCUUCAGUUCUCACAACUGCUCUUGCGGUCGCACUAGUGUGGAAUUCUCGGGUGUCAAGG
# B10: ENSMUSG00000061578.501|Ksr2|23:28;195:201 (ssRNA)
# RNA: GGGAGUUCUACAGUCCGACGAUCGCUUCGAUAUCCGCAUGCUACUCCCAAGUGCUGGGAUUAAAGCACACAACCACCAUUGCAAUCUUGAACUCUUGACCAAUAGAAAUCCUAGACUAGUGUUGCUAGGCAACUGACUGUAUUCAGGACACCCAGGGUGGGAGGUGGAUGGAGCUCUUGCCUAACACACACCAAGCCCCAAGUUCCAUCCCCAGUCCCACACAAACCAGAUAUGAUGCACACACCCUAUGUCCCCCACACACGAGAGAGCUGGAGGCAGGAGGAUCAGAAGUUCAGGGCCAUCCUCUUGCGGUCGCACUAGUGUGGAAUUCUCGGGUGUCAAGG
# B11: ENSMUSG00000028439.185|Fam219a|1:16;18:35;45:52 (ssRNA)
# RNA: GGGAGUUCUACAGUCCGACGAUCGCUUCGAUAUCCGCAUGCUAACACACAUACACACACCCACACACACACACACACAUGUACCCGACACACACAUGAGCCUAUCUGUCCAGGGAACCAGAUUGGUGUCCGAGAUGAGGAAAUGGCUGUGGCCUGGGAAAUCAGUGAGAGGCCGCUUGGGAAUGAGAAUGCAGUGGACUGAAAGCACAGCCUGGCCAUCUGGAACCUGGGUUCUGGUCCCAGCCUCGGCAUUCUCCCUGAGCUCCUAAGCAAUUCCCAGGCUUCUCUAGGGCUUCAGUUCUCACUCUUGCGGUCGCACUAGUGUGGAAUUCUCGGGUGUCAAGG
# B12: ENSMUSG00000028439.185|Fam219a (ssRNA)
# RNA: GGGAGUUCUACAGUCCGACGAUCGCUUCGAUAUCCGCAUGCUAUGUGUGUAUGUGUGUGCGUGUGUGUGUGUGUGUGUUGUACCCGAGUGUGUGUUGAGCCUAUCUGUCCAGGGAACCAGAUUGGUGUCCGAGAUGAGGAAAUGGCUGUGGCCUGGGAAAUCAGUGAGAGGCCGCUUGGGAAUGAGAAUGCAGUGGACUGAAAGCACAGCCUGGCCAUCUGGAACCUGGGUUCUGGUCCCAGCCUCGGCAUUCUCCCUGAGCUCCUAAGCAAUUCCCAGGCUUCUCUAGGGCUUCAGUUCUCACUCUUGCGGUCGCACUAGUGUGGAAUUCUCGGGUGUCAAGG
# B13: ENSMUSG00000061578.502|Ksr2|17:22;189:195 (ssRNA)
# RNA: GGGAGUUCUACAGUCCGACGAUCGCUUCGAUAUCCGCAUGCUAAGUGCUGGGAUUAAAGCACACAACCACCAUUGCAAUCUUGAACUCUUGACCAAUAGAAAUCCUAGACUAGUGUUGCUAGGCAACUGACUGUAUUCAGGACACCCAGGGUGGGAGGUGGAUGGAGCUCUUGCCUAACACACACCAAGCCCCAAGUUCCAUCCCCAGUCCCACACAAACCAGAUAUGAUGCACACACCCUAUGUCCCCCACACACGAGAGAGCUGGAGGCAGGAGGAUCAGAAGUUCAGGGCCAUCCUUAAUCUCUUGCGGUCGCACUAGUGUGGAAUUCUCGGGUGUCAAGG
# B14: ENSMUSG00000028439.187|Fam219a|6:23;33:40 (ssRNA)
# RNA: GGGAGUUCUACAGUCCGACGAUCGCUUCGAUAUCCGCAUGCUAUGUGCCACACACACACACACACAUGUACCCGACACACACAUGAGCCUAUCUGUCCAGGGAACCAGAUUGGUGUCCGAGAUGAGGAAAUGGCUGUGGCCUGGGAAAUCAGUGAGAGGCCGCUUGGGAAUGAGAAUGCAGUGGACUGAAAGCACAGCCUGGCCAUCUGGAACCUGGGUUCUGGUCCCAGCCUCGGCAUUCUCCCUGAGCUCCUAAGCAAUUCCCAGGCUUCUCUAGGGCUUCAGUUCUCACAACUGGAAAAUCUCUUGCGGUCGCACUAGUGUGGAAUUCUCGGGUGUCAAGG
# B15: ENSMUSG00000028439.187|Fam219a (ssRNA)
# RNA: GGGAGUUCUACAGUCCGACGAUCGCUUCGAUAUCCGCAUGCUAUGUGCGUGUGUGUGUGUGUGUGUUGUACCCGAGUGUGUGUUGAGCCUAUCUGUCCAGGGAACCAGAUUGGUGUCCGAGAUGAGGAAAUGGCUGUGGCCUGGGAAAUCAGUGAGAGGCCGCUUGGGAAUGAGAAUGCAGUGGACUGAAAGCACAGCCUGGCCAUCUGGAACCUGGGUUCUGGUCCCAGCCUCGGCAUUCUCCCUGAGCUCCUAAGCAAUUCCCAGGCUUCUCUAGGGCUUCAGUUCUCACAACUGGAAAAUCUCUUGCGGUCGCACUAGUGUGGAAUUCUCGGGUGUCAAGG
# Biological target: TDP-43 (Homo sapiens, UniProt Q13148 1-414)
# Sequence (Q13148 whole entry): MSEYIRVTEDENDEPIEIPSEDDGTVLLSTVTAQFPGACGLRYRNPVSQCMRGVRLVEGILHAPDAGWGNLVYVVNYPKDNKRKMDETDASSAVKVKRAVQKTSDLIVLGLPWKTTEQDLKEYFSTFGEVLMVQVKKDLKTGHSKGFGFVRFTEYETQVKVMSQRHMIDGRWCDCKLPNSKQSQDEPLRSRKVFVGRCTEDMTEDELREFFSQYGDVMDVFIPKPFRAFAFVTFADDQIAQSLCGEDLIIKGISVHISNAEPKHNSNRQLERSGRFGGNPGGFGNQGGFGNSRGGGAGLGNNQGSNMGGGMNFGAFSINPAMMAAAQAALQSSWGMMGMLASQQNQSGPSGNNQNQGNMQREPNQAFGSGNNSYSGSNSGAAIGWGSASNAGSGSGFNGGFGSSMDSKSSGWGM
# Assay: RNA Bind-n-Seq with designed 260-mer pool; 25 mM Tris-HCl, 150 mM KCl, 3 mM MgCl2, BSA (printed 500 mg/mL), 20 units/mL SUPERase IN; pH not stated; 500 nM RNA pool, 1 h, 4 C; TDP-43 5, 50, 500 nM; high values mean tight binding
# Details: protein: recombinant; tags: SBP (GST cleaved off with PreScission; pGEX-GST-SBP)
# Method in brief: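 An in vitro-transcribed pool of 260-nt 3′ UTR oligos (500 nM) was incubated for 1 h at 4 °C with recombinant SBP-tagged TDP-43 at 5, 50 or 500 nM held on streptavidin beads. The buffer contained 25 mM Tris-HCl, 150 mM KCl, 3 mM MgCl2, BSA and SUPERase IN. Biotin-eluted bound RNA was sequenced, and binding, R, is each oligo's normalized read abundance in the bound sample over that in input.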
row,Binder,binding signal
1,B1,0.856 R (bound/input frequency ratio)
2,B2,0.663 R (bound/input frequency ratio)
3,B3,0.449 R (bound/input frequency ratio)
4,B4,2.43 R (bound/input frequency ratio)
5,B5,1.86 R (bound/input frequency ratio)
6,B6,4.17 R (bound/input frequency ratio)
7,B7,3.25 R (bound/input frequency ratio)
8,B8,7.33 R (bound/input frequency ratio)
9,B9,6.13 R (bound/input frequency ratio)
10,B10,6.59 R (bound/input frequency ratio)
11,B11,2.5 R (bound/input frequency ratio)
12,B12,7.73 R (bound/input frequency ratio)
13,B13,3.46 R (bound/input frequency ratio)
14,B14,1.44 R (bound/input frequency ratio)
15,B15,6.68 R (bound/input frequency ratio)
